Where “and” joins values, the source holds several entries; their conditions need not be identical. Equal values may be shown once. Out of some 5,500 compounds screened, about 2,000 (36%) were called active. Inconclusive results (about 18%) are left out. Rule as the data show it: active = normalized growth mostly below about 0.91 (no sharp cut-off); inconclusive = no clear call, values can overlap the other calls; inactive = mostly above about 0.92. Some of the results follow.
Test: chemical genetic growth profiling, strain panel (AID 1159580);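 also: tested at 20 µM; growth read once vehicle control cultures reached saturation at 30 °C; 1 = growth at the plate median or of vehicle wells; lower values mean less growth of the strain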
Conditions: S. cerevisiae deletion strains, growth OD

Measured: normalized growth

COC(=O)[C@@]1(C)CCC[C@]2(C)c3ccc(O)c(C(C)C)c3CCC12 (stereo not given in full)
active: locus YAL030W, strain snc1, active compounds read low 0.85 | locus YBL061C, strain skt5, active compounds read low 0.617 | locus YBR009C, strain hhf1, active compounds read low 0.364 | locus YBR021W, strain FUR4, active compounds read low 0.646 | locus YBR023C, strain chs3, active compounds read low 0.793 | locus YBR229C, strain ROT2, active compounds read low 0.875 | locus YBR231C, strain swc5, active compounds read low 0.705 | locus YCL011C, strain gbp2, active compounds read low 0.652 | locus YCL016C, strain dcc1, active compounds read low 0.847 | locus YCL029C, strain bik1, active compounds read low 0.804 | locus YDL040C, strain nat1, active compounds read low 0.928 | locus YDL074C, strain BRE1, active compounds read low 0.174 | locus YDL101C, strain DUN1, active compounds read low 0.894 | locus YDL192W, strain arf1, active compounds read low 0.344 | locus YDR069C, strain doa4, active compounds read low 0.89 | locus YDR101C, strain arx1, active compounds read low 0.782 | locus YDR137W, strain rgp1, active compounds read low 0.134 | locus YDR159W, strain sac3, active compounds read low 0.29 | locus YDR162C, strain NBP2, active compounds read low 0.595 | locus YDR195W, strain ref2 0.189 | locus YDR297W, strain sur2, active compounds read low 0.566 | locus YDR318W, strain mcm21, active compounds read low 0.788 | locus YDR392W, strain spt3, active compounds read low 0.283 | locus YDR502C, strain sam2, active compounds read low 0.773 | locus YEL061C, strain CIN8, active compounds read low 0.803 | locus YER015W, strain faa2, active compounds read low 0.793 | locus YER016W, strain bim1, active compounds read low 0.825 | locus YER155C, strain BEM2, active compounds read low 0.128 | locus YER167W, strain BCK2, active compounds read low 0.796 | locus YGL086W, strain mad1, active compounds read low 0.729 | locus YGL167C, strain pmr1, active compounds read low 0.374 | locus YGL173C, strain kem1, active compounds read low 0.832 | locus YGL240W, strain doc1, active compounds read low 0.772 | locus YGL248W, strain PDE1, active compounds read low 0.828 | locus YHR027C, strain rpn1, active compounds read low 0.499 | locus YHR030C, strain SLT2, active compounds read low 0.493 and 0.19 | locus YHR079C, strain IRE1, active compounds read low 0.502 | locus YHR094C, strain hxt1, active compounds read low 0.897 | locus YHR129C, strain ARP1, active compounds read low 0.518 | locus YHR142W, strain chs7, active compounds read low 0.875 | locus YHR200W, strain rpn10, active compounds read low 0.871 | locus YIL066C, strain RNR3, active compounds read low 0.65 | locus YIL125W, strain kgd1, active compounds read low 0.693 | locus YJL095W, strain BCK1 (second series), active compounds read low 0.689 | locus YJL095W, strain BCK1, active compounds read low 0.277 and 0.318 | locus YJL129C, strain trk1, active compounds read low 0.593 | locus YJL134W, strain LCB3, active compounds read low 0.815 | locus YJL164C, strain tpk1, active compounds read low 0.78 | locus YJL166W, strain qcr8, active compounds read low 0.563 | locus YJL187C, strain SWE1 (second series), active compounds read low 0.638 | locus YJL187C, strain SWE1, active compounds read low 0.73
inactive: locus YAL021C, strain ccr4, active compounds read low 1.08 | locus YAL026C, strain drs2, active compounds read low 0.929 | locus YBR171W, strain sec66, active compounds read low 0.946 | locus YBR279W, strain paf1, active compounds read low 0.941 | locus YCL069W, strain vba3, active compounds read low 0.977 | locus YCR088W, strain abp1, active compounds read low 0.971 | locus YDL005C, strain med2, active compounds read low 0.944 | locus YDL035C, strain GPR1, active compounds read low 0.912 | locus YDL185W, strain tfp1, active compounds read low 0.956 | locus YDR001C, strain nth1, active compounds read low 0.978 | locus YDR334W, strain swr1, active compounds read low 0.998 | locus YDR335W, strain msn5, active compounds read low 0.965 | locus YDR388W, active compounds read low 0.942 | locus YEL003W, strain gim4, active compounds read low 0.929 | locus YEL037C, strain rad23, active compounds read low 0.988 | locus YEL061C, strain CIN8 (second series), active compounds read low 0.981 | locus YER110C, active compounds read low 1 | locus YER111C, strain swi4, active compounds read low 0.995 | locus YER155C, strain BEM2 (second series), active compounds read low 0.891 | locus YFR010W, strain ubp6, active compounds read low 0.952 | locus YGL078C, strain dbp3, active compounds read low 0.935 | locus YGL227W, strain vid30, active compounds read low 0.97 | locus YGL253W, strain hxk2, active compounds read low 0.951 | locus YGR135W, strain pre9, active compounds read low 0.957 | locus YGR252W, strain gcn5, active compounds read low 0.781 | locus YHR013C, strain ard1, active compounds read low 1.01 | locus YHR079C, strain IRE1 (second series), active compounds read low 0.927 | locus YIL073C, strain SPO22, active compounds read low 1.07 | locus YIR030C, strain dcg1, active compounds read low 0.954 | locus YJL092W, strain hpr5, active compounds read low 0.979 | locus YJL115W, strain asf1, active compounds read low 0.976 | locus YJL154C, strain vps35, active compounds read low 0.981 | locus YJL168C, strain set2, active compounds read low 1 | locus YJR043C, strain POL32, active compounds read low 0.955
